Sampled rows, rich in hits. Any-hit rate of the full collection: about 2.4%.
Cruzain inh noDet = cruzain (T. cruzi) inhibition without detergent; P25779; purified cruzain, Z-FR-AMC fluorescence, no detergent; Potency, µM, for inactives: max response, negative = inhibition, most hits filed as inhibitors; actives 2.3% (n = 200,000); AID 1476;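 note: plate controls were enzyme without inhibitor for no effect and buffer without enzyme for full effect; nearly all actives have a fitted effect of over 40% in size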
Target sequence (P25779 123-467 limits assumed): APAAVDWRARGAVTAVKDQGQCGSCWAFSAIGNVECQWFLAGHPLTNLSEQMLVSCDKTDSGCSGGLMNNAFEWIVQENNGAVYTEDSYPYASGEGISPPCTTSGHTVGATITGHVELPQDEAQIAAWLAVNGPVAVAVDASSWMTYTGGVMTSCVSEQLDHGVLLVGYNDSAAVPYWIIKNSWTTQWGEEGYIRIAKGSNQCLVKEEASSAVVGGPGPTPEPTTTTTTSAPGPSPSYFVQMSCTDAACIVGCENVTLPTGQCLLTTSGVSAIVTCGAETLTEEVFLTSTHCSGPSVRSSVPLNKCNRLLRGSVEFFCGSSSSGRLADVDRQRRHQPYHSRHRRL
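Purified cruzain at 1.5 nM, pre-incubated 15 min with compound at room temperature in 100 mM sodium acetate pH 5.5, 5 mM DTT, 0.00005% Triton X-100. Reaction started with 2 uM Z-FR-AMC; AMC fluorescence increase over 60 s gives rate.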
Cruzain inh Det = blocks cruzain activity in presence of Triton detergent | purified cruzain, Z-FR-AMC fluorescence, 0.01% Triton | Potency, µM, for inactives: max response, negative = inhibition, most hits filed as inhibitors | actives 0.43% (n = 200,000) | P25779;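 note: plate controls were neutral wells for no effect and buffer without enzyme for full effect; nearly all actives have a fitted effect of over 40% in size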
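Compounds were screened in titration against cruzain (1.5 nM) with 0.01% Triton X-100 to counter colloidal aggregation. Activity was the AMC fluorescence increase over 60 s after adding 2 uM Z-FR-AMC at pH 5.5.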
Papain counter = counter-screen for cruzain inhibitors: papain inhibition; AID 2161; shares compounds with Cruzain inh Det; purified papain, Z-FR-AMC fluorescence cleavage; actives 41% (n = 410); Potency, µM, for inactives: max response, negative = inhibition, hits mostly inhibitors;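 note: 0% = no-compound wells and -100% = no-enzyme wells; nearly all actives have a fitted effect of over 35% in size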
The depositor's hits bear a star; ? = inconclusive; . = not tested or not shown. Calls come from the whole dose curve; as a rule, active = well fitted curve in the direction sought with a large enough effect; inconclusive = small, poorly fitted or top-dose-only effect, or another doubt; inactive = no such curve, though single readings can be large; an effect the other way counts as inactive or inconclusive. Potency is the fitted concentration of half-maximal effect.

SMILES	Cruzain inh noDet	Cruzain inh Det	Papain counter
O=c1oc2ccccc2cc1-c1csc(NN=C2CCCC2)n1	-11.6%	-9.8%	.
CCOc1ccc(NC(=O)c2ccc(CN3C(=O)C(C)=C(c4ccc(C)cc4)S3(=O)=O)cc2)cc1	-0.5%	-1.1%	.
CN(CCNC(=O)c1cc2c(=O)n(C)c3ccccc3c2n1C)Cc1ccccc1	?	14.1µM*	-18.3%
O=C(Nc1ccccc1)c1ccc2nc(-c3ccco3)c(-c3ccco3)nc2c1	?	?	12.6µM*
Cc1cccc(NC(=O)CN2C(=O)N/C(=C/c3cc(C)n(C(C)C)c3C)C2=O)c1	-20.4%	-3.5%	.
CCC1=C(C[C@H]2NCCc3cc(OC)c(OC)cc32)C[C@H]2c3ccccc3CCN2C1	-6.2%	-0.8%	.
CCCCc1nn2c(=O)cc(COC(=O)c3cccs3)nc2s1	3.5%	-2.0%	.
CCOC(=O)c1cc(-c2ccccc2)n(CC(=O)Nc2cc(Cl)c(OC)cc2OC)c1C	-4.4%	0.4%	.
O=c1c2ccccc2nc(SCc2ccc([N+](=O)[O-])cc2)n1CCCO	?	-9.9%	.
Cc1cccc(N2CCN(C(=O)C3CCN(S(=O)(=O)c4cn(C)cn4)CC3)CC2)c1C	?	1.4%	.
COc1ccc(Cl)cc1NC(=O)c1cc(S(=O)(=O)NC2CCCCCC2)ccc1F	-7.1%	1.1%	.
C[C@H](CCC(=O)O)[C@H]1CC[C@]2(C)[C@@H]3C(=O)C[C@H]4C(C)(C)[C@@H](O)CC[C@]4(C)[C@H]3C(=O)C[C@@]12C	-0.3%	-0.5%	.
O=C(NC1CC1)c1ccc2nc(-c3ccco3)c(-c3ccco3)nc2c1	.	.	31.6µM*
C/C(CC(=O)Nc1cc(Cl)ccc1Cl)=N\NC(N)=S	1µM*	1µM*	2.82µM*
COc1ccc(C(=O)Nc2ccc(NC(=O)c3cccs3)cc2)cc1OC	-26.7%	-1.2%	.
CCOC(=O)C(C(=O)OCC)N(C#N)c1nc(SC)nc(N(C)C)n1	3.16µM*	2.51µM*	15.8µM*
COc1ccc(OC)c(CNC(=O)CCCn2nc(C)c3c(C)n(-c4ccc(C)cc4)nc3c2=O)c1	5.7%	-2.9%	.
O=S(=O)(O)F	-0.7%	5.3%	.
O=c1[nH]c(SCc2c(Cl)c(Cl)c(Cl)c(Cl)c2Cl)nc(=S)[nH]1	-2.3%	-12.7%	.
CCCCNC(=S)N(C)/N=C/c1sc(N2CCCCC2)nc1-c1cccs1	-28.3%	-2.7%	.
O=[N+]([O-])c1cc(S(=O)(=O)Nc2cccc(C(F)(F)F)c2)ccc1-n1nnc2ccccc21	10µM*	3.98µM*	28.2µM*
Cc1ccc(C)c(CN2C(=O)c3ccccc3S(=O)c3ccc(C(=O)N4CCN(c5cccc(Cl)c5)CC4)cc32)c1 (stereo not given)	-2.2%	0.3%	.
OC[C@H](CCc1c[nH]c2ccccc12)c1c[nH]c2ccccc12	2.0%	12.2%	.
COc1cc(OC)c(NC(=O)C(C)n2c(=O)cc(-c3ccccc3)c3c(C)nn(C)c32)cc1Cl (stereo not given)	?	-2.2%	.
COc1ccc(OC)c(CNC(=O)c2ccccc2NC(=O)c2nsc3ccccc23)c1	-7.3%	3.7%	.
SMILES	Cruzain inh noDet	Cruzain inh Det	Papain counter
O=C(NC(=S)Nc1ccccc1N1CCCC1)c1ccc([N+](=O)[O-])cc1	?	-5.5%	.
CC(=O)N1CCc2c(sc3c2c(=O)n(CCc2ccccc2)c(=O)n3Cc2ccc(F)cc2)C1	?	-9.1%	.
COC(=O)CCC(C)C1CCC2C3C(O)C[C@@H]4CC(O)CC[C@@]4(C)C3CC(O)[C@]12C (stereo not given in full)	?	-0.3%	3.3%
CNC(=O)c1ccc2nc(-c3ccco3)c(-c3ccco3)nc2c1	.	.	31.6µM*
CCNc1nc(C#N)nc(NCC)n1	.	.	-7.8%
CCOC(=O)C(C(=O)OCC)N(C#N)c1nc(OC)nc(N(C)C)n1	10µM*	3.55µM*	28.2µM*
O=C(Nc1cccc(C(F)(F)F)c1)c1cc2ccc3cccnc3c2[nH]1	-14.0%	-0.2%	.
Cc1cccc(-c2nnc3n2N=C(c2ccc(Br)cc2)CS3)c1	-3.2%	2.8%	.
O=S(=O)(O)n1ccnc1 (tested in a mixture with another compound)	1.6%	1.1%	.
Cc1csc2nc(COC(=O)c3cccc(NC(=O)COc4ccccc4Cl)c3)cc(=O)n12	-0.3%	-2.4%	.
O=C(NCc1ccco1)c1cccc(NC(=O)c2ccccc2)c1	7.5%	2.2%	.
C[C@H](CCC(=O)O)[C@H]1CC[C@@H]2[C@@H]3[C@@H](O)C[C@H]4C[C@@H](O)CC[C@@]4(C)[C@H]3CC[C@@]21C	?	-7.0%	4.1%
C/C(CC(=O)Nc1ccc(Cl)c(Cl)c1)=N\NC(N)=S	0.316µM*	0.501µM*	-14.9%
Cc1cc(OCCCn2c(CCNC(=O)C3CCCCC3)nc3ccccc32)ccc1Cl	6.6%	1.41µM*	12.6µM*
O=C(N/N=C\c1ccccc1O)c1ccccc1O	31.6µM*	-10.0%	6.8%
